One experiment relates to T1, TIE2.
T1 construct: gene TEK

The test system of a further experiment is T2, TRKA.
T2 construct: gene NTRK1
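Also: kd values determined as follow-up on hits from a single-replicate KINOMEscan panel screen.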

`Cl.Cl.Cl.N#Cc1ccc(CCNc2nccc(-c3cccc(CN4CCNCC4)c3)n2)cc1` [GSK2137462]: the Kd (usually the constant that tells how readily two partners part at equilibrium) with STK33 is 3.9 µM; in the experiment with WEE1, over 10 µM; in the experiment on WNK4, over 10 µM. In the experiment on STK36, `CS(=O)(=O)Cc1ccc(Nc2nccc(-c3c(-c4cccc(NC(=O)C5CCCCC5)c4)nn4ncccc34)n2)cc1` [GSK350559] came in with an equilibrium dissociation constant (Kd) of 0.067 µM. With `CNCc1ccc2nc(NC(=O)c3ccc(C(C)(C)C)cc3)cn2c1`, the Kd in the experiment with TAOK1 and in the experiment on TAOK3 was over 10 µM throughout. As for `COc1cccc(CNC(=O)NC2CCN(c3ccnc(Nc4ccc(F)cc4)n3)C2)c1` (stereo not drawn) [GSK1379723], the Kd in the experiment with TESK1 was 9.8 µM; in the experiment on TXK it was over 10 µM. For the compound `Cn1cncc1C(=O)NC1CCN(c2ccnc(Nc3ccc(F)cc3)n2)C1` (stereo not drawn) [GSK1379717], the dissociation constant (Kd) with TESK1 and in the experiment with TXK was over 10 µM in each case.

As to `COc1ccc2cc(-c3nc(-c4ccccc4C(C)C)[nH]c3-c3ccncc3)ccc2c1` [SB-660566], the Kd is 0.77 µM with TGFBR1 and 0.16 µM in the experiment on TIE2.

In the experiment on TIE2, `Cc1nccc(-c2c(-c3ccc(F)cc3)ncn2CCCN2CCOCC2)n1.Cl` [SB-282975] showed a Kd of over 10 µM.

Turning to `NS(=O)(=O)c1cccc(N/C=C2\C(=O)Nc3ccc(S(=O)(=O)Cc4c(Cl)cccc4Cl)cc32)c1` [GSK398099], the Kd in the experiment on TNIK was found to be 0.33 µM. On the same count and under the same terms, as for `Nc1nccc(-c2c(-c3ccc(F)cc3)ncn2C2CCN(Cc3ccccc3)CC2)n1` [SB-219980], the figure is 4.1 µM. The compound `O=C(Nc1n[nH]c2nc(-c3cccs3)c(Br)cc12)C1CC1` [SB-735297] gave a Kd in the experiment on TNNI3K of over 10 µM. For the compound `COC(=O)C(Cc1ccccc1)NC(=O)NC1CCN(c2ccnc(Nc3ccc(F)cc3)n2)C1` (stereo not drawn) [GSK1379714], the Kd in the experiment with TRKA worked out at 1.5 µM. The same measure, in the same setting: the value for `O=C(Nc1n[nH]c2cc(-c3ccsc3)ccc12)C1CC1` [SB-732932] was 3.1 µM.

Source of the values: publication PMC5540273 (PLoS ONE, 2017).
